# According to PubChem BioAssay (NCATS):
# Values joined by “and” are separate entries in the source; they are usually repeats but may differ in a detail not shown here. Identical values can stand only once. Values without a mark were called inactive. Inconclusive results are not listed. More than one record can exist for a structure, and the calls need not agree. Active and inactive are the calls of the source. Unless noted, calls follow the shape of the dose curve; as a rule, active = well fitted curve in the direction sought with a large enough effect; inconclusive = small, poorly fitted or top-dose-only effect, or another doubt; inactive = no such curve, though single readings can be large; an effect the other way counts as inactive or inconclusive.
# Legend:
# [1] = qHTS assay for small molecule activators of the p53 signaling pathway (AID 651743; active = well fitted activation curve with a large enough effect in the signal ratio, not every such curve was filed as active; the % refers to the signal ratio; also: potency is read from the fitted curve at half-maximal effect; as to activation: series mostly up to about 92 µM; % of control where 0% means no effect); details: HCT-116 p53RE-bla, beta-lactamase FRET ratio, 16 h; activation: hits give high values
# In short: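 A beta-lactamase reporter under p53 response element control, stably carried by HCT-116 cells, reported pathway activation. Test compounds were applied for 16 hours at 37 C, and fluorescence was measured 2 hours after adding the B/G FRET substrate.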
# [2] = qHTS assay for small molecule activators of the nuclear factor-kappa B (NF-kB) signaling pathway (AID 651749; active = well fitted activation curve with a large enough effect in the signal ratio; the % refers to the signal ratio; also: series mostly up to about 77 µM; % of control where 0% means no effect); details: NF-kB-bla ME-180 cells, beta-lactamase FRET ratio, 16 h; hits give high values
# In short: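 FRET-based beta-lactamase detection in ME-180 cells reports NF-kB response-element-driven transcription following overnight (16 hr) compound treatment.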
# [3] = qHTS assay for environmental chemicals that activate the Aryl hydrocarbon Receptor (AhR) signaling pathway (AID 651777); details: 1A2-DRE human hepatoma cells, luciferase, 24 h; activation: hits give high values; also: nearly all actives have a fitted effect of over 15% in size; also: potency is read from the fitted curve at half-maximal effect; as to activation: % of control where 0% means no effect
# In short: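 Measured luciferase activity, read 30 min after One-Glo addition at room temperature, from human hepatoma cells bearing a dioxin response element–CYP1A2 promoter reporter and exposed to compound for 24 hr at 37 C.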
# [4] = target: Peroxisome proliferator-activated receptor alpha (Homo sapiens) (UniProt Q07869); experiment: qHTS assay for small molecule agonists of the peroxisome proliferator-activated receptor alpha (PPARalpha) signaling pathway (AID 651778); details: PathHunter PPARalpha complementation, chemiluminescence, 6 h; hits give high values; also: % of control where 0% means no effect
# In short: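 Chemiluminescence from complemented enzyme reported PPARalpha activation in cells after 6 hr of compound treatment at 37 C. The detection reagent was incubated for 60 min at room temperature, and compounds were scored as agonists.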
# [5] = qHTS assay for small molecule agonists of the antioxidant response element (ARE) signaling pathway measured by Nrf2-dependant transcriptional activity (AID 720636; active = well fitted curve in the direction sought with a large enough effect in the repeat runs; an effect the other way counts as inactive or inconclusive; also: potency is read from the fitted curve at half-maximal effect;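 as to activation: HepG2 cells with an ARE-driven luciferase reporter; % of control where 0% means no effect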)
# In short: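 In HepG2 cells engineered with an Nrf2-responsive luciferase gene, ARE induction was quantified as luminescence after 16 hr compound treatment at 37 C.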
# [6] = qHTS assay for small molecule agonists of the antioxidant response element (ARE) signaling pathway measured by Nrf2-dependant transcriptional activity - cell viability counter screen (AID 720653; active = well fitted curve in the direction sought with a large enough effect in the repeat runs; an effect the other way counts as inactive or inconclusive; also: potency is read from the fitted curve at half-maximal effect; as to max response: % is scaled to controls: 0 for no effect and ±100 for the full control effect); details: ARE-bla HepG2 viability, CellTiter-Glo ATP luminescence, 16 h; max response: hits give low values
# In short: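 Cytotoxicity counter screen: intracellular ATP quantified by CellTiter-Glo luminescence in the same ARE-bla HepG2 plates, after 16 h compound exposure and a 2 h beta-lactamase substrate step.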
# [7] = qHTS assay for small molecule disruptors of the mitochondrial membrane potential - 1 hr assay (AID 651754; calls by dose curve; also: nearly all actives have a fitted effect of over 35% in size; also: potency is read from the fitted curve at half-maximal effect)
# In short: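 In this qHTS format, a 1 hr compound treatment of HepG2 cells precedes Mito-MPS staining, and membrane potential is judged from aggregate (red) against monomer (green) fluorescence intensity.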
# [8] = qHTS assay for small molecule disruptors of the mitochondrial membrane potential - 5 hr assay (AID 651755; calls by dose curve; also: nearly all actives have a fitted effect of over 40% in size; also: potency is read from the fitted curve at half-maximal effect)
# In short: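 Membrane-potential dye readout: red aggregate (540 ex/590 em) versus green monomer (490 ex/535 em) fluorescence after 30 min dye loading, following 5 hr compound exposure at 37C of overnight-plated HepG2 cells.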
# [9] = qHTS assay to identify small molecules that stimulate interleukin-8 (IL-8) secretion (AID 651758; active = well fitted activation curve with a large enough effect in the signal ratio; the % refers to the signal ratio; also: potency is read from the fitted curve at half-maximal effect; as to activation: 0% is about no effect)
# In short: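 Secreted IL-8 measured homogeneously by TR-FRET (two labelled anti-IL-8 antibodies, 1-3 h at room temperature) after a 16 h, 37 C compound treatment of THP-1 cells at 2000 cells/well.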
# [10] = target: Nuclear receptor ROR-gamma (Homo sapiens) (UniProt P51449); experiment: qHTS assay for small molecule antagonists of the retinoid-related orphan receptor gamma (ROR-gamma) signaling pathway (AID 651802); also: nearly all actives have a fitted effect of over 60% in size; also: potency is read from the fitted curve at half-maximal effect
# In short: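 Doxycycline-induced reporter activity in engineered CHO cells (TET-inducible ROR, RORE-LUC) was measured by luminescence after 16hr compound exposure at 37C.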
# [11] = qHTS for compounds that reverse cellular toxicity of Amyloid beta (A-beta) peptide in yeast: LOPAC Validation Assay (AID 720559); details: Potency: rescue of growth toxicity;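 also: plate controls were DMSO for no effect and equimolar ferric chloride plus clioquinol rescue for full effect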
# In short: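 Medium dispensed, compounds pinned, A-beta yeast suspension added; plates held at 30 C for 48 hr; absorbance measured at 600 nm to gauge growth; values scaled between DMSO and FeCl3/clioquinol (equimolar) controls.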
# [12] = qHTS for Activators of Parkin Expression: LOPAC Validation Assay (NLuc Reporter) (AID 720572)
# In short: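 Compound effects on Parkin promoter activity were measured as NanoLuc luminescence after 24 h at 37 C. The neuronal reporter line also carried FLuc, which was read first. LOPAC compounds were tested at 7 concentrations, with normalization to DMSO (0%) and positive control (100%).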
# [13] = target: Tumor necrosis factor (Homo sapiens) (UniProt P01375); experiment: qHTS assay to identify small molecules that stimulate Tumor Necrosis Factor-alpha (TNF-alpha) secretion (AID 651757; active = well fitted curve in the direction sought with a large enough effect in the signal ratio; the % refers to the signal ratio; also: 0% is about no effect)
# In short: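 Using 3000 THP-1 cells per well, compounds and controls were applied for 17 hrs at 37 C. Detection followed with two labeled anti-TNF-alpha antibodies (cryptate donor, XL665 acceptor) for 3 hr at room temperature, measured by TR-FRET.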
# [14] = target: Arylsulfatase A (Homo sapiens) (UniProt P15289); experiment: qHTS screen for enhancers of Arylsulfatase A (ASA1): LOPAC Validation Assay (AID 720538); also: 0% is about no effect
# In short: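 MLD patient fibroblasts (SV40, ASA-I179S), 1536-well; adhere 6 hrs; cpd 48h, 37 degree C, 5% CO2; pNCS 0.5mM final in lysis buffer, 14h RT; stop 1N NaOH final; fluor. Ex525/Em598.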
# [15] = qHTS for Activators of Parkin Expression: LOPAC Validation Assay (FLuc Reporter) (AID 720573)
# In short: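 Cells seeded, 24 h; compounds pinned, 7-pt dose response; 24 h at 37 C/5% CO2; volume reduced; FLuc reagent 10 min RT; luminescence read. Normalization: DMSO = 0, positive control = 100%.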
# Chain of Tumor necrosis factor (Homo sapiens) (P01375 whole entry, looked up): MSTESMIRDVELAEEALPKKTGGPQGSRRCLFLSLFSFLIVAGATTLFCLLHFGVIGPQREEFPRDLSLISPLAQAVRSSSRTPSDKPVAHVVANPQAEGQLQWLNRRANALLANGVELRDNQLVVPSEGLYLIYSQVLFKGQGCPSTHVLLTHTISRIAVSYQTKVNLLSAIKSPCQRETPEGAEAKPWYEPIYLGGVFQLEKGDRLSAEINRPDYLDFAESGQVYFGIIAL
# Chain of Nuclear receptor ROR-gamma (Homo sapiens) (P51449 whole entry, looked up): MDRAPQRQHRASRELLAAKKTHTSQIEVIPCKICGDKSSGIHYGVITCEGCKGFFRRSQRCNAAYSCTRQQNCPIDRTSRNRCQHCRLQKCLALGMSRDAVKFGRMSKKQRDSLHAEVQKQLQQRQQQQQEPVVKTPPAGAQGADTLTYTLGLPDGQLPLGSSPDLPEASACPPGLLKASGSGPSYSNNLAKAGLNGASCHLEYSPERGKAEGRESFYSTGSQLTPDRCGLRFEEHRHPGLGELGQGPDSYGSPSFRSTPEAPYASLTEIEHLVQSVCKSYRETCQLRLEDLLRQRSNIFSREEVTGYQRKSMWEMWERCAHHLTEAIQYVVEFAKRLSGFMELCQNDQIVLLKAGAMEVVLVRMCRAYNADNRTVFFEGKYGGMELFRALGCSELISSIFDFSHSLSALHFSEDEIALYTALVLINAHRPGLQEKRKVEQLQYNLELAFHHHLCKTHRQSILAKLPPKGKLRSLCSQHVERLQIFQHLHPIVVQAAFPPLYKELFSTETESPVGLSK
# Chain of Peroxisome proliferator-activated receptor alpha (Homo sapiens) (Q07869 whole entry, looked up): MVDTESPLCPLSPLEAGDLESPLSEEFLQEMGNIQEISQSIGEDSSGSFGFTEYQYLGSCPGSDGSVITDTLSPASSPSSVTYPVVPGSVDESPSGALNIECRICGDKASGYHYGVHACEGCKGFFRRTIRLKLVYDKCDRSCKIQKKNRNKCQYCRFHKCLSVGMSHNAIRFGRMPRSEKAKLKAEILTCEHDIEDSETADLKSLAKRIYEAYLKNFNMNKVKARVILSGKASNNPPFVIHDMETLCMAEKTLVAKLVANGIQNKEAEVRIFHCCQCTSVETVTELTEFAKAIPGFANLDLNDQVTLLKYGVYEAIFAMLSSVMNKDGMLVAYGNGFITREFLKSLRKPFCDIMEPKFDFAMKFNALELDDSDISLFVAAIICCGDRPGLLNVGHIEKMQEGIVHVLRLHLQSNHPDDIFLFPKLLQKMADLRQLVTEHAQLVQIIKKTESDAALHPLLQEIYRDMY
# Chain of Arylsulfatase A (Homo sapiens) (P15289 whole entry, looked up): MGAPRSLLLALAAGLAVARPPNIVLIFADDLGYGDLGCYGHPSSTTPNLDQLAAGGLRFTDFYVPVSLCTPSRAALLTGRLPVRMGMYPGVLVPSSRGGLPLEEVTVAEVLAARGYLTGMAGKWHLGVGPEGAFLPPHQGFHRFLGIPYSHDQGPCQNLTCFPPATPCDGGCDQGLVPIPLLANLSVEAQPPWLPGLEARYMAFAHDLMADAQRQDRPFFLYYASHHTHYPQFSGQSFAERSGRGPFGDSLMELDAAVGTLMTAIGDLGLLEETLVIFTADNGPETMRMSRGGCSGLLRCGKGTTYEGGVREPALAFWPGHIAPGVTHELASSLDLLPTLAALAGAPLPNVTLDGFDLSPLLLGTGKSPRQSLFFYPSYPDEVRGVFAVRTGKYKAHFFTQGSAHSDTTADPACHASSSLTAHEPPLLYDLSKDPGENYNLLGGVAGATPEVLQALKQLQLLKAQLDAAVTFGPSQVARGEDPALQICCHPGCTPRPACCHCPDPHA
compound,measurement,setting,value
Nc1cc(-c2ccncc2)c[nH]c1=O,activation,[1],-0.79%
same,activation,[2],-2.44%
same,activation,[3],-0.684%
same,max response,[4],-1.14%
same,Potency,[5],inactive
same,max response,[6],-1.18%
CN(C)c1ccc(C(=C2C=CC(=[N+](C)C)C=C2)c2ccccc2)cc1,Potency,[7],0.75 µM (active)
same,Potency,[8],0.841 µM (active)
same,max response,[4],-10.3%
same,Potency,[5],inactive
same,Potency,[6],6.31 µM (active)
O=C(O)[C@H](O)[C@@H](O)[C@H](O)[C@H](O)CO,activation,[2],-5.45%
same,activation,[3],-0.169%
same,max response,[4],-0.488%
same,Potency,[5],inactive
same,max response,[6],21%
O=C1CN(/N=C/c2ccc([N+](=O)[O-])o2)C(=O)N1,activation,[1],5.55%
same,Potency,[7],37.6 µM (active)
same,Potency,[9],inactive
same,activation,[3],4.15%
same,max response,[4],-1.28%
same,Potency,[5],inactive
CN(C)c1ccc(N=NS(=O)(=O)O)cc1,activation,[1],-1.59% and 15.3%
same,Potency,[7],15 µM (active)
same,Potency,[8],8.41 µM (active)
same,Potency,[3],70.8 µM (active)
same,activation,[3],10.4%
same,max response,[4],-7.89% and -1.86%
same,Potency,[10],5.96 µM (active)
same,Potency,[5],54.5 µM (active)
same,max response,[6],-12.4% and -28.6%
c1cnc2c(c1)ccc1cccnc12,activation,[2],1.8%
same,Potency,[7],inactive
same,activation,[3],2.54%
same,max response,[4],-3.72%
same,Potency,[10],2.37 µM (active)
same,Potency,[11],inactive
same,Potency,[12],inactive
same,Potency,[5],inactive
same,max response,[6],-9.05%
Nc1ccc(O)c(C(=O)O)c1,activation,[1],0.238% and -1.06%
same,activation,[2],-0.163% and 0.962%
same,activation,[3],0.023% and -1.58%
same,max response,[4],-9.31% and -0.252%
same,Potency,[10],inactive
same,Potency,[5],inactive
same,max response,[6],-2.51% and -1.43%
COc1cc(/C=C/C(=O)CC(=O)/C=C/c2ccc(O)c(OC)c2)ccc1O,Potency,[1],31.6 µM (active)
same,Potency,[7],3.76 µM (active)
same,Potency,[8],5.96 µM (active)
same,max response,[4],-5.38%
same,Potency,[5],21.1 µM (active)
same,max response,[6],-2.44%
CC(C)NCC(O)COc1cccc2ccccc12 (stereo not given),activation,[1],-4.3% and -0.33%
same,activation,[2],-0.327% and 0.291%
same,Potency,[7],inactive
same,Potency,[8],inactive
same,outcome,[13],inactive
same,activation,[3],1.27% and 9.4%
same,max response,[4],-1.25% and -0.701%
same,Potency,[10],inactive
same,Potency,[14],inactive
same,Potency,[11],inactive
same,Potency,[5],inactive
same,max response,[6],-11.2% and -5.42%
O=C(O)c1ccccc1Nc1cccc(C(F)(F)F)c1,activation,[1],3.61%
same,activation,[2],-0.0531%
same,activation,[3],0.429%
same,Potency,[5],inactive
same,max response,[6],0.398%
Nc1ccc([N+](=O)[O-])cc1O,activation,[1],-1.9% and 0.18%
same,activation,[2],0.687% and -0.798%
same,activation,[3],7.01%
same,max response,[4],-5.57% and -3.71%
same,Potency,[10],inactive
same,max response,[6],-6.11% and -12.4%
CC(C)OC(=O)c1cc(C(=O)OC(C)C)cc([N+](=O)[O-])c1,activation,[3],4%
same,max response,[4],0.0203%
same,Potency,[5],inactive
same,max response,[6],-4.4%
CCCCCCCCCCCCCCCCCC(=O)O,activation,[1],2.31% and -5.31% and -1.74%
same,activation,[2],-1.37% and -0.0787%
same,Potency,[7],inactive
same,Potency,[8],inactive
same,outcome,[13],inactive
same,activation,[3],0.0234% and 0.947% and 1.53%
same,max response,[4],3.29% and 5.21% and -0.146%
same,Potency,[10],inactive
same,Potency,[5],inactive
same,max response,[6],-2.11% and 6.03% and 17.1%
C#C[C@]1(O)CC[C@H]2[C@@H]3CCc4cc(O)ccc4[C@H]3CC[C@@]21C,activation,[1],11.3% and 11.7%
same,activation,[2],2.58% and -0.453%
same,Potency,[7],inactive
same,Potency,[8],inactive
same,outcome,[13],inactive
same,Potency,[9],75 µM (active)
same,activation,[3],-0.528% and -0.741%
same,max response,[4],-1.9% and -2.24%
same,Potency,[10],33.5 µM (active)
same,Potency,[5],inactive
same,max response,[6],6.34% and 7.49%
CN1CCC[C@H]1c1cccnc1,Potency,[7],inactive
same,Potency,[8],inactive
same,outcome,[13],inactive
same,activation,[3],0.841% and 0.227%
same,max response,[4],-3.15% and -0.899%
same,Potency,[11],inactive
same,Potency,[15],inactive
same,Potency,[5],inactive
same,max response,[6],-4.29% and -4.16%
O=c1cc(-c2ccccc2)oc2ccccc12,activation,[2],-0.929% and -1.54%
same,Potency,[3],50.1 µM (active) and 44.7 µM (active)
same,max response,[4],0.229% and -0.923%
same,max response,[6],-6.91% and -11.5%
C=CCCCCCCCCC(=O)O,activation,[1],-2.56%
same,activation,[2],-1.28%
same,activation,[3],1.9%
same,max response,[4],3.91%
same,Potency,[5],inactive
same,max response,[6],1.06%
